Source: the supplement of paper PMC7411054
Structures can show the parent of a compound that is named as a salt.

How the values were obtained:
Experiment in all cases: phenotypically active (imaging signature differs from DMSO and reproducible) at any of 0.3-9 uM (binary (1 = active, 0 = inactive)); higher = active
Details in all cases: treatment time: 24 h
A549-ACTB-RAB5A = system: A549-ACTB-RAB5A
Summary of the method: (§1)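 Each of fifteen gene-edited A549, HepG2 and WPMY1 reporter lines, marked with BFP for segmentation and GFP and RFP/FusionRed, was treated in four wells at 0.3, 1, 3 or 9 µM for 24 h prior to live imaging. Normalisation of per-well live-cell features used solvent control wells. Deviation needed ≥3 of 4 wells beyond the 95th percentile of control Euclidean distances, and reproducibility needed a median replicate Pearson correlation above the 95th percentile of non-replicates. Both were required for phenotypic activity.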

A549-CANX-COX4 = system: A549-CANX-COX4
Summary of the method: as §1

A549-GM130-SQSTM1 = system: A549-GM130-SQSTM1
Summary of the method: as §1

A549-TP53BP1-CLTA = system: A549-TP53BP1-CLTA
Summary of the method: as §1

A549-TUBA1B-RELA = system: A549-TUBA1B-RELA
Summary of the method: as §1

HepG2-ACTB-RAB5A = system: HepG2-ACTB-RAB5A
Summary of the method: as §1

HepG2-CANX-COX4 = system: HepG2-CANX-COX4
Summary of the method: as §1

HepG2-GM130-SQSTM1 = system: HepG2-GM130-SQSTM1
Summary of the method: as §1

HepG2-TP53BP1-CLTA = system: HepG2-TP53BP1-CLTA
Summary of the method: as §1

HepG2-TUBA1B-RELA = system: HepG2-TUBA1B-RELA
Summary of the method: as §1

WPMY1-ACTB-RAB5A = system: WPMY1-ACTB-RAB5A
Summary of the method: as §1

WPMY1-CANX-COX4 = system: WPMY1-CANX-COX4
Summary of the method: as §1

WPMY1-GM130-SQSTM1 = system: WPMY1-GM130-SQSTM1
Summary of the method: as §1

WPMY1-TP53BP1-CLTA = system: WPMY1-TP53BP1-CLTA
Summary of the method: as §1

WPMY1-TUBA1B-RELA = system: WPMY1-TUBA1B-RELA
Summary of the method: as §1

Measured: phenotypically active

CC(C)(C)NC(=O)[C@@H]1CN(Cc2cccnc2)CCN1C[C@@H](O)C[C@@H](Cc1ccccc1)C(=O)N[C@H]1c2ccccc2C[C@H]1O [indinavir]
inactive: A549-ACTB-RAB5A 0 | A549-CANX-COX4 0 | A549-GM130-SQSTM1 0 | A549-TP53BP1-CLTA 0 | A549-TUBA1B-RELA 0 | HepG2-ACTB-RAB5A 0 | HepG2-CANX-COX4 0 | HepG2-GM130-SQSTM1 0 | HepG2-TP53BP1-CLTA 0 | HepG2-TUBA1B-RELA 0 | WPMY1-ACTB-RAB5A 0 | WPMY1-CANX-COX4 0 | WPMY1-GM130-SQSTM1 0 | WPMY1-TP53BP1-CLTA 0 | WPMY1-TUBA1B-RELA 0

C[C@@H]1C(=O)O[C@H]2C[C@@]34[C@H]5C[C@@H](C(C)(C)C)[C@]36[C@@H](OC(=O)[C@@H]6O)O[C@@]4(C(=O)O5)[C@]21O [Ginkgolide A]
inactive: A549-ACTB-RAB5A 0 | A549-CANX-COX4 0 | A549-GM130-SQSTM1 0 | A549-TP53BP1-CLTA 0 | A549-TUBA1B-RELA 0 | HepG2-ACTB-RAB5A 0 | HepG2-CANX-COX4 0 | HepG2-GM130-SQSTM1 0 | HepG2-TP53BP1-CLTA 0 | HepG2-TUBA1B-RELA 0 | WPMY1-ACTB-RAB5A 0 | WPMY1-CANX-COX4 0 | WPMY1-GM130-SQSTM1 0 | WPMY1-TP53BP1-CLTA 0 | WPMY1-TUBA1B-RELA 0

Nc1ncnc2c1ncn2[C@@H]1O[C@H](CO)C[C@H]1O [Cordycepin]
inactive: A549-ACTB-RAB5A 0 | A549-CANX-COX4 0 | A549-GM130-SQSTM1 0 | A549-TP53BP1-CLTA 0 | A549-TUBA1B-RELA 0 | HepG2-ACTB-RAB5A 0 | HepG2-CANX-COX4 0 | HepG2-GM130-SQSTM1 0 | HepG2-TP53BP1-CLTA 0 | HepG2-TUBA1B-RELA 0 | WPMY1-ACTB-RAB5A 0 | WPMY1-CANX-COX4 0 | WPMY1-GM130-SQSTM1 0 | WPMY1-TP53BP1-CLTA 0 | WPMY1-TUBA1B-RELA 0

COC(=O)/C=C/c1cccc(N(Cc2ccc(-c3ccc(N(C)C)cc3)cc2)C(=O)C2CCCCC2)c1 [fexaramine]
inactive: A549-ACTB-RAB5A 0 | A549-CANX-COX4 0 | A549-GM130-SQSTM1 0 | A549-TP53BP1-CLTA 0 | A549-TUBA1B-RELA 0 | HepG2-ACTB-RAB5A 0 | HepG2-CANX-COX4 0 | HepG2-GM130-SQSTM1 0 | HepG2-TP53BP1-CLTA 0 | HepG2-TUBA1B-RELA 0 | WPMY1-ACTB-RAB5A 0 | WPMY1-CANX-COX4 0 | WPMY1-GM130-SQSTM1 0 | WPMY1-TP53BP1-CLTA 0 | WPMY1-TUBA1B-RELA 0

CCN(c1ccccc1)c1cc(NC)[n+](C)c(C)n1
inactive: A549-ACTB-RAB5A 0 | A549-CANX-COX4 0 | A549-GM130-SQSTM1 0 | A549-TP53BP1-CLTA 0 | A549-TUBA1B-RELA 0 | HepG2-ACTB-RAB5A 0 | HepG2-CANX-COX4 0 | HepG2-GM130-SQSTM1 0 | HepG2-TP53BP1-CLTA 0 | HepG2-TUBA1B-RELA 0 | WPMY1-ACTB-RAB5A 0 | WPMY1-CANX-COX4 0 | WPMY1-GM130-SQSTM1 0 | WPMY1-TP53BP1-CLTA 0 | WPMY1-TUBA1B-RELA 0

CNCC[C@@H](Oc1ccccc1C)c1ccccc1 [atomoxetine]
inactive: A549-ACTB-RAB5A 0 | A549-CANX-COX4 0 | A549-GM130-SQSTM1 0 | A549-TP53BP1-CLTA 0 | A549-TUBA1B-RELA 0 | HepG2-ACTB-RAB5A 0 | HepG2-CANX-COX4 0 | HepG2-GM130-SQSTM1 0 | HepG2-TP53BP1-CLTA 0 | HepG2-TUBA1B-RELA 0 | WPMY1-ACTB-RAB5A 0 | WPMY1-CANX-COX4 0 | WPMY1-GM130-SQSTM1 0 | WPMY1-TP53BP1-CLTA 0 | WPMY1-TUBA1B-RELA 0

Nc1cc(-c2ccncc2)c[nH]c1=O [amrinone]
inactive: A549-ACTB-RAB5A 0 | A549-CANX-COX4 0 | A549-GM130-SQSTM1 0 | A549-TP53BP1-CLTA 0 | A549-TUBA1B-RELA 0 | HepG2-ACTB-RAB5A 0 | HepG2-CANX-COX4 0 | HepG2-GM130-SQSTM1 0 | HepG2-TP53BP1-CLTA 0 | HepG2-TUBA1B-RELA 0 | WPMY1-ACTB-RAB5A 0 | WPMY1-CANX-COX4 0 | WPMY1-GM130-SQSTM1 0 | WPMY1-TP53BP1-CLTA 0 | WPMY1-TUBA1B-RELA 0

Cc1cc(/N=N/c2cc(S(=O)(=O)O)c(C)cc2C)c(N)cc1O [Ischemin sodium salt]
inactive: A549-ACTB-RAB5A 0 | A549-CANX-COX4 0 | A549-GM130-SQSTM1 0 | A549-TP53BP1-CLTA 0 | A549-TUBA1B-RELA 0 | HepG2-ACTB-RAB5A 0 | HepG2-CANX-COX4 0 | HepG2-GM130-SQSTM1 0 | HepG2-TP53BP1-CLTA 0 | HepG2-TUBA1B-RELA 0 | WPMY1-ACTB-RAB5A 0 | WPMY1-CANX-COX4 0 | WPMY1-GM130-SQSTM1 0 | WPMY1-TP53BP1-CLTA 0 | WPMY1-TUBA1B-RELA 0

Brc1c(NC2=NCCN2)ccc2nccnc12 [brimonidine]
inactive: A549-ACTB-RAB5A 0 | A549-CANX-COX4 0 | A549-GM130-SQSTM1 0 | A549-TP53BP1-CLTA 0 | A549-TUBA1B-RELA 0 | HepG2-ACTB-RAB5A 0 | HepG2-CANX-COX4 0 | HepG2-GM130-SQSTM1 0 | HepG2-TP53BP1-CLTA 0 | HepG2-TUBA1B-RELA 0 | WPMY1-ACTB-RAB5A 0 | WPMY1-CANX-COX4 0 | WPMY1-GM130-SQSTM1 0 | WPMY1-TP53BP1-CLTA 0 | WPMY1-TUBA1B-RELA 0

O=C(Nc1cccnn1)N1CCN(c2nccc(-c3ccc(F)c(F)c3)n2)CC1
inactive: A549-ACTB-RAB5A 0 | A549-CANX-COX4 0 | A549-GM130-SQSTM1 0 | A549-TP53BP1-CLTA 0 | A549-TUBA1B-RELA 0 | HepG2-ACTB-RAB5A 0 | HepG2-CANX-COX4 0 | HepG2-GM130-SQSTM1 0 | HepG2-TP53BP1-CLTA 0 | HepG2-TUBA1B-RELA 0 | WPMY1-ACTB-RAB5A 0 | WPMY1-CANX-COX4 0 | WPMY1-GM130-SQSTM1 0 | WPMY1-TP53BP1-CLTA 0 | WPMY1-TUBA1B-RELA 0

CC(C)(C)NC[C@H](O)COc1cccc2c1CCCC2=O [levobunolol]
inactive: A549-ACTB-RAB5A 0 | A549-CANX-COX4 0 | A549-GM130-SQSTM1 0 | A549-TP53BP1-CLTA 0 | A549-TUBA1B-RELA 0 | HepG2-ACTB-RAB5A 0 | HepG2-CANX-COX4 0 | HepG2-GM130-SQSTM1 0 | HepG2-TP53BP1-CLTA 0 | HepG2-TUBA1B-RELA 0 | WPMY1-ACTB-RAB5A 0 | WPMY1-CANX-COX4 0 | WPMY1-GM130-SQSTM1 0 | WPMY1-TP53BP1-CLTA 0 | WPMY1-TUBA1B-RELA 0

CC1(COc2ccc(CC3SC(=O)NC3=O)cc2)CCCCC1 (stereo not given) [Ciglitazone]
inactive: A549-ACTB-RAB5A 0 | A549-CANX-COX4 0 | A549-GM130-SQSTM1 0 | A549-TP53BP1-CLTA 0 | A549-TUBA1B-RELA 0 | HepG2-ACTB-RAB5A 0 | HepG2-CANX-COX4 0 | HepG2-GM130-SQSTM1 0 | HepG2-TP53BP1-CLTA 0 | HepG2-TUBA1B-RELA 0 | WPMY1-ACTB-RAB5A 0 | WPMY1-CANX-COX4 0 | WPMY1-GM130-SQSTM1 0 | WPMY1-TP53BP1-CLTA 0 | WPMY1-TUBA1B-RELA 0
